Results reported in PubChem BioAssay (NCI).
Compounds without any hit were thinned out: in the full panel of roughly 83,000, 20% have a hit.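 96-well plates, one dose, 48 hours. Percent growth reported; active if below 10.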 Unmarked numbers belong to inactive results. Calls of active or inactive are those of the source.

test system: HCT-15 colon; assay: NCI-60 one-dose screen, 48 h (100 = growth as untreated, 0 = no growth, -100 = all killed); settings: 10 µM unless noted
Procedure: Growth inhibition of the HCT-15 human tumor cell line is measured as a screen for anti-cancer activity. Cells are grown in 96 well plates and exposed to the test compound for 48 hours. Compounds are tested at a single concentration, which is 10^-5 M for most compounds. The reported endpoint is percent growth (GI% or GIPRCNT), where numbers from 0 - 100% represent growth inhibition, and numbers from -100% - 0 represent cell death. For example, a value of 40 represents 60% growth inhibition. A value of 0 means no net growth occurred over the course of the experiment. A value of -40 indicates 40% of cells at the beginning of the experiment died by the end of the experiment. A value of -100 means all cells are dead at the end of the experiment.
NCI-60 Human Tumor Cell Lines Screen was performed using the standard one-dose NCI protocol, which is described in more detail at https://dtp.cancer.gov/discovery_development/nci-60/default.htm.
Compounds with GIPRCNT values below 10 were considered active. Activity score was based on GIPRCNT using the following formula: […]
Score is 0 for GIPRCNT values of 100 or above, 50 for GIPRCNT values of 0, and 100 for GIPRCNT values of -100.

Q: `COc1ccc(-n2c(SCC(=O)Nc3ccc(-c4nc5ccccc5[nH]4)cc3)nc3ccccc3c2=O)cc1` was tested. Which growth did it give?
A: The growth was -11% (active).

Q: With `O=C(N/N=C/c1ccco1)c1[nH]c2ccc(Br)cc2c1-c1ccccc1` as the molecule, how does the growth read?
A: The growth was 10.4%.

Q: How did the growth turn out when `CCN1CCN(S(=O)(=O)c2oc(-c3ccc(Cl)cc3)nc2C#N)CC1` was run?
A: The growth was -35.5% (active).

Q: `COc1cccc(COc2ccc(/C=C3/C(=O)Nc4cc(Cl)ccc43)cc2)c1` was tested. Which growth did it give?
A: Its growth is 99.6%.

Q: For `CN(C)CCCOc1c2ccc(Cl)cc2nc2c1oc1ccccc12`, which growth is on record?
A: The growth was -21.6% (active).

Q: Which growth does the source give for `C=C1CC[C@H]2[C@@](C)(CCC3OC(c4ccc(OCc5cn(C6CC(OC(C)=O)C(OC(C)=O)C(COC(C)=O)O6)nn5)cc4)OC[C@]32C)[C@@H]1/C=C/C1=CCOC1=O` (stereo not given in full) here?
A: The growth was 77.2%.

Q: How did the growth turn out when `COc1cc(-c2nc3ccc(-c4nnc(SCC(=O)Nc5ccc(C(=O)/C=C/c6ccc(Cl)cc6)cc5)o4)cc3[nH]2)cc(OC)c1OC` was run?
A: Its growth is 86.9%.

Q: How did the growth turn out when `O=C(CSc1nc2sc3c(c2c(=O)n1-c1ccc(Cl)cc1)CCCC3)NNC(=O)Nc1cccc(C(F)(F)F)c1` was run?
A: The growth was 12.9%.

Q: For `CNC(=O)c1cc(-c2ccc(NC(=O)Nc3ccc(N4CCOCC4)c(C(F)(F)F)c3)cc2)nc2cccnc12`, which growth is on record?
A: Its growth is 33.5%.

Q: For `COc1ccc(-c2nc3ccc(-c4nnc(SCC(=O)Nc5ccc(C(C)=O)cc5)o4)cc3[nH]2)cc1`, which growth is on record?
A: The growth was 100%.

Q: Which growth does the source give for `CS(=O)(=O)c1ccc(-c2nc3ccccn3c2/C=N/Nc2nc(-c3ccc(Cl)cc3)cs2)cc1` here?
A: The growth was 94.2%.

Q: How did the growth turn out when `O=C(CSc1nc2sc3c(c2c(=O)n1-c1ccc(Cl)cc1)CCCC3)N/N=C/c1ccc(F)cc1` was run?
A: The growth was 73.9%.

Q: For `COc1cc(-c2nc3ccc(-c4nnc(SCC(=O)Nc5ccc(C(C)=O)cc5)o4)cc3[nH]2)cc(OC)c1OC`, which growth is on record?
A: Its growth is 103%.

Q: Which growth does the source give for `Cc1nc(-c2cc3ccccc3oc2=O)ccc1C(=O)/C=C/c1ccc(N2CCOCC2)cc1` here?
A: Its growth is 54.5%.

Q: For `CSc1ccc2c(c1)N(C(=O)/C(C#N)=C/c1c[nH]c3ccccc13)c1ccccc1S2`, which growth is on record?
A: The growth was 27.3%.

Q: For `COc1ccc(CNS(=O)(=O)/N=C2\NC(=O)NC2=C(Cl)Cl)cc1`, which growth is on record?
A: Its growth is 56.1%.

Q: For `Cc1[nH]nc2ncc(C#Cc3cncc(C(=O)Nc4ccc(CN5CCN(C)CC5)c(C(F)(F)F)c4)c3)cc12`, which growth is on record?
A: Its growth is 12.5%.

Q: How did the growth turn out when `O=C1[C@H]2Cc3c([nH]c4ccccc34)[C@@H](c3ccc(Br)cc3)N2C(=O)CN1C1CCN(Cc2ccccc2)CC1` was run?
A: Its growth is 15.8%.

Q: Which growth does the source give for `CCCCN1C(=O)/C(=c2\sc3n(c2=O)C2C(NN=3)N(CC)C(=O)N2CC)c2cc(Cl)ccc21` (stereo not given) here?
A: Its growth is 43.9%.

Q: For `Cn1cc(-c2cc(N)n3nc(-c4cn(C)c5ccc(Br)cc45)cc3n2)c2cc(Br)ccc21`, which growth is on record?
A: The growth was 41.7%.

Q: With `Clc1ccc(Cc2nnc3sc(-c4cccnc4)nn23)cc1` as the molecule, how does the growth read?
A: Its growth is 99.6%.

Q: Which growth does the source give for `O=C(c1ccc(Cl)cc1)C1[C@H](c2ccc(Cl)cc2)[C@@H](c2ccccc2)NC12C(=O)Nc1ccc(Br)cc12` (stereo not given in full) here?
A: Its growth is 24.6%.

Q: `CC(O)C(NC(=O)C1CCCN1C(=O)CNC(=O)C1CC(=O)NCC(=O)NC(Cc2c[nH]c3ccccc23)C(=O)NC(Cc2ccc(O)cc2)C(=O)NCC(=O)NC(CO)C(=O)NC(CCC(N)=O)C(=O)NC(Cc2c[nH]c3ccccc23)C(=O)N1)C(=O)NCC(=O)NC(CCC(N)=O)C(=O)NC(CCCNC(=N)N)C(=O)NC(CC(=O)O)C(=O)O` (stereo not given) was tested. Which growth did it give?
A: The growth was 99.5%.

Q: `COc1ccc(NC2=CC(=O)C(C)=C(C)C2=O)cc1` was tested. Which growth did it give?
A: Its growth is 89%.

Q: For `COC(=O)C(Cc1ccccc1)NS(=O)(=O)/N=C1\NC(=O)NC1=C(Cl)Cl` (stereo not given), which growth is on record?
A: Its growth is 99.5%.

Q: With `Cn1ccnc1C(=O)/C=C/c1ccc(NC(=O)Nc2ccccc2)cc1` as the molecule, how does the growth read?
A: The growth was 12.4%.

Q: For `C#Cc1nc(C2=C(C)C(OC(=O)CCC(=O)O)CC2)cs1` (stereo not given), which growth is on record?
A: Its growth is 99.8%.

Q: `C#Cc1nc(C2=C(C)C(=N\O)/C(=N/O)C2)cs1` was tested. Which growth did it give?
A: The growth was 94.5%.

Q: For `CCCC(=O)NC(c1cccc(N(C)C)c1)c1cc(C)c2cccnc2c1O` (stereo not given), which growth is on record?
A: Its growth is 24.9%.

Q: `O=c1[nH]c2ccccc2cc1CSc1ccccc1Nc1nccc(-c2ccc(C(F)(F)F)cc2)n1` was tested. Which growth did it give?
A: The growth was 69.1%.

Q: Which growth does the source give for `CN1CCN(Cc2ccc(NC(=O)c3cncc(C#Cc4cnc5[nH]ncc5c4)c3)cc2C(F)(F)F)CC1` here?
A: Its growth is 19.4%.

Q: `OC1CCN(CCCOc2c3ccccc3nc3c2oc2ccc(Cl)cc23)CC1` was tested. Which growth did it give?
A: Its growth is 10.1%.

Q: How did the growth turn out when `O=C(N/N=C/c1ccc([N+](=O)[O-])s1)c1[nH]c2ccc(Br)cc2c1-c1ccccc1` was run?
A: Its growth is 4.77% (active).

Q: `C[C@@H](Nc1c(C#N)cnc2ccc(-c3cnc(N)nc3)cc12)c1ccccc1` was tested. Which growth did it give?
A: The growth was 9.79% (active).

Q: With `O=C(N/N=C/c1cccs1)c1[nH]c2ccc(Br)cc2c1-c1ccccc1` as the molecule, how does the growth read?
A: The growth was 9.74% (active).

Q: Which growth does the source give for `CO/N=C1\CCc2c(sc(NC(=O)c3cccc(C(F)(F)F)c3)c2C(N)=O)C1` here?
A: The growth was 64.6%.

Q: For `Clc1ccc2oc3c(NCCCn4ccnc4)c4ccccc4nc3c2c1`, which growth is on record?
A: Its growth is 13%.

Q: For `N#Cc1ccc(C(=O)CSc2nc(Nc3ccc(S(N)(=O)=O)cc3)c3ccccc3n2)cc1`, which growth is on record?
A: The growth was 100%.

Q: How did the growth turn out when `Cn1c(SCC(=O)Nc2ccc(-c3nc4ccc([N+](=O)[O-])cc4[nH]3)cc2)nc2ccccc2c1=O` was run?
A: The growth was 78.2%.

Q: Which growth does the source give for `COc1cc(/C=C/C(=O)c2ccc(Cl)cc2)ccc1Oc1nc(NCCO)nc(N2CCOCC2)n1` here?
A: The growth was 98.2%.
